# High-throughput results deposited in PubChem by National Center for Advancing Translational Sciences (NCATS).
# VACV Venus inh: vaccinia inhibition (Venus reporter); Vaccinia virus Venus reporter expression, fluorescence; Potency, µM (doses to about 36.5 µM), inactives show at the highest dose activity change, negative = inhibition, actives largely listed as inhibitors; actives 0.46% (n = 330,000); calls by dose curve; tested in A549 cells; also: nearly all actives have a fitted effect of over 30% in size
# Pf growth 96h: inhibits malaria parasite growth, 96 h | P. falciparum luciferase reporter growth, 96 h | Potency, µM (top dose mostly 28.7 µM), without a hit: top-dose activity change, negative = inhibition, actives largely listed as inhibitors | actives 6.9% (n = 320,000) | AID 504834
#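 Two-generation exposure (96 h) targets delayed-death phenotype. Reporter parasites carrying integrated firefly luciferase, in red cells at 2% hematocrit and 0.05% parasitemia final, kept at 37 C, 5% CO2; luminescence loss indicates inhibition.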
# VACV mCherry inh: vaccinia inhibition (mCherry reporter). Potency, µM (series often up to 36.5 µM), without a hit: at the highest dose activity change, negative = inhibition, actives largely listed as inhibitors. actives 0.63% (n = 310,000). Vaccinia virus mCherry reporter infection, fluorescence; calls by dose curve; tested in A549 cells; also: nearly all actives have a fitted effect of over 35% in size
# AMA1-RON2 inh: AMA1-RON2 (P. falciparum) interaction inhibition; Potency, µM (doses to about 58.2 µM), for inactives: top-dose activity change, negative = inhibition, most hits filed as inhibitors; AlphaScreen AMA1-biotinylated RON2 peptide binding; actives 0.2% (n = 360,000); AID 720542;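 also: 0% = vehicle wells and -100% = peptide control; nearly all actives have a fitted effect of over 45% in size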
#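 AMA1 (3D7) with his tag at 25 nM final met compounds first, then biotinylated RON2 peptide at 25 nM; detection used donor plus acceptor beads, 10 µg/mL apiece, read by AlphaScreen after 30 min at room temperature.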
# Pf growth 48h: P. falciparum growth inhibition at 48 hours (one generation). P. falciparum luciferase growth in erythrocytes, 48 h. Potency, µM (highest dose often 28.7 µM), without a hit: at the highest dose activity change, negative = inhibition, usual class: inhibitors. actives 5.9% (n = 310,000). AID 504832
#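 Luminescence readout; reporter = integrated firefly luciferase in P. falciparum. RBC culture at 2% hematocrit, 0.1% parasitemia final, 37 C/5% CO2; decreased signal taken as growth inhibition.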
# The depositor's hits bear a star; i = inactive; ? = inconclusive; nt = no result given; ! = a repeat was not active; [ ] = remark or other dose. In the library only some 8.7% were active in any assay of this set; here they are far more common. Unless noted, calls follow the shape of the dose curve; as a rule, active = well fitted curve in the direction sought with a large enough effect; inconclusive = small, poorly fitted or top-dose-only effect, or another doubt; inactive = no such curve, though single readings can be large; an effect the other way counts as inactive or inconclusive. Unless noted, % is scaled to controls: 0 for no effect and ±100 for the full control effect; potency is read from the fitted curve at half-maximal effect.
SMILES,VACV Venus inh,Pf growth 96h,VACV mCherry inh,AMA1-RON2 inh,Pf growth 48h
CCN(Cc1ccccc1)S(=O)(=O)c1cc(Br)cc2c1N(C(=O)C1CC1)CC2,-17%,nt,-22%,nt,nt
Cc1ccc(Cn2nnnc2CN2CCC(O)(c3ccccc3F)CC2)cc1,-14%,39%,-25%,-3%,15µM*
Cc1cc(NC(=O)c2ccc3[nH]c(C)c(C)c3c2)ccn1,-20%,2.6µM*,?,-13%,2.6µM*
COc1ccc(C2c3[nH]c4ccccc4c3C[C@H]3C(=O)N(C4CCN(Cc5ccccc5)CC4)CC(=O)N23)c(OC)c1 (some centres undefined),nt,1µM*,nt,-23%,0.83µM*
O=[N+]([O-])c1ccc2c(c1N1CCCCC1)=NC1(CCCCC1)[N+]=2[O-],-6%[7.34 µM],12%,i[7.34 µM],?,1%
CCOc1ccccc1N(CC(=O)Nc1ccccc1C(=O)N1CCOCC1)S(C)(=O)=O,-1%,10µM*,-16%,-2%,3%
CCn1c(=O)c(C(=O)NCc2ccc(OC)cc2)c(O)c2ccccc21,5%,21%,-13%,4%,-9%
NC(N)=N/N=C/c1ccc(Br)cc1,?,12%,-21%,0%,12µM*
COc1ccc(CNCC(O)(c2ccccc2)c2ccc(F)cc2)cc1OC (centres undefined),-11%,8.3µM*,4%,0%,7.4µM*
CN(C)c1ccc(/C=C/c2cc[n+](C)c3ccccc23)cc1,i,?,i,?,1µM*
COc1cc(C(=O)N(Cc2ccccc2)c2cccc(C)c2)ccc1OC(F)F,-15%,13µM*,-2%,12%,?
Cn1c(=O)c(C(=O)CN2CC(=O)Nc3ccccc32)c(N)n(Cc2ccccc2)c1=O,-8%,5.2µM*,-1%,1%,-33%
COc1ccc(Cn2c(C3CCCCC3)nc3c(c(=O)c4ccccc4n3C)c2=O)cc1,nt,2.3µM*,nt,-7%,3.3µM*
CSc1ccc(/C=C2\C=Cc3ccccc32)cc1,-4%,nt,16%,nt,nt
CCCCCOC(=O)CSc1nc2sc3c(c2c(=O)n1Cc1ccccc1)CC(C)(CC)OC3 (centres undefined),-5%,nt,-3%,nt,nt
O=C(Nc1ccn(CCCNCC(c2ccccc2)c2ccccc2)c(=O)n1)OCc1ccccc1,11µM*,nt,13µM*,-12%,nt
CC(C)[C@@H](C(=O)N1CCCC1)N1C(=O)N2CCc3c([nH]c4ccccc34)[C@@]2(C)C1=O,-2%,10µM*,7%,-3%,?
O=C(CN1C(=O)/C(=C/c2ccco2)SC1=S)Nc1ccc(O)c(C(=O)O)c1,nt,15µM*,nt,1%,11%
COc1cc2c(cc1OC)[C@@H]1Cc3ccc(OC)c(OC)c3CN1CC2,1%,?,-10%,-6%,?
CCOC(=O)C1CCC(CN(Cc2cccc(Br)c2)S(=O)(=O)c2ccc(Cl)cc2)CC1 (centres undefined),-1%,nt,-1%,nt,nt
CCN(Cc1ccccc1)C(=O)Cn1c(=O)n(-c2ccc(Cl)cc2)c(=O)c2c(C)c(C)sc21,-14%,nt,i,nt,nt
COc1ccc2c(c1)OC(C)CN(CC(=O)NCc1cn[nH]c1-c1ccc(F)cc1)C2 (centres undefined),8%,nt,-8%,nt,nt
O=C(O)C1CCN(C(=O)c2ccc(S(=O)(=O)N3CCCCCC3)cc2)CC1,-13%,nt,-14%,6%,nt
COc1ccc2c(c1)CCC2=O,-12%,nt,40%,nt,nt
COc1ccc(OC)c(C2c3[nH]c4ccccc4c3C[C@H]3C(=O)N(C4CC4)CC(=O)N23)c1 (some centres undefined),nt,?,nt,4%,?
SMILES,VACV Venus inh,Pf growth 96h,VACV mCherry inh,AMA1-RON2 inh,Pf growth 48h
O=C(c1cnsn1)N1CCOc2ccc(C(O)C(c3ccccc3)c3ccccc3)cc2C1 (centres undefined),-19%,nt,-11%,nt,nt
C=Cc1ccc(CSc2nc(-c3ccccc3Cl)nc3c2Cc2c(CO)cnc(C)c2O3)cc1,-29%,nt,?,nt,nt
COc1cccc(COc2ccc3c(C)c(Cc4ccccc4)c(=O)oc3c2)c1,-26%,nt,-9%,6%,nt
COc1ccc(/C=N/n2c(C)nc3c([nH]c4ccccc43)c2=O)cc1CN1CCCC(C)(C)C1,nt,5.2µM*,nt,-1%,12µM*
O=C(c1cccc(Cl)c1)N(Cc1ccco1)Cc1ccccc1Cl,-11%,nt,-11%,nt,nt
COC(=O)C1=C(c2ccc(F)cc2OCc2ccccc2)C[C@@H]2CC[C@H]1N2C(=O)NCc1cccc(OC)c1,?,?,?,-5%,9.3µM*
CC1=NN(C(N)=S)C(=O)C1N=Nc1ccc(C)cc1C (centres undefined),nt,8.3µM*,nt,nt,nt
O=C(Nc1nc(-c2ccc3c(c2)OCCO3)cs1)c1ccc(S(=O)(=O)N2CCCCC2)cc1,-19%,?,-5%,-13%,12µM*
CN(C)[C@@H]1C(=O)C(C(N)=O)=C(O)[C@@]2(O)C(=O)C3=C(O)c4c(O)cccc4[C@@](C)(O)[C@H]3[C@H](O)[C@@H]12,-2%,3.8µM*!,i,1µM*,13µM*!
O=S(=O)(NCCOCC(F)(F)F)c1ccc2oc3ccccc3c2c1,-21%,0%,?,-7%,12µM*
Cc1cc(C(=O)Nc2ccccc2-c2nc(CNC(=O)c3ccccc3Cl)c(C)o2)c(C)o1,-9%,nt,i,nt,nt
Cn1nccc1C(=O)N1CCC(Cc2ccccc2)CC1,nt,?,nt,0%,68%
Cc1ccc(NC(=O)c2cccc(N3C(=O)C4C5C=CC(C5)C4C3=O)c2)cc1C (centres undefined),nt,12µM*,nt,10%,-21%
CC(C)NC(=O)c1cn([C@H]2CC[C@@H](NC(=O)/C=C/c3cccs3)CC2)nn1,-17%,nt,-1%,nt,nt
O=C(NCc1ccco1)c1ccc(COc2cc(Cl)ccc2Cl)cc1,?,?,-36%,0%[11.6 µM],5.2µM*
CCOC(=O)N1CCN(C(=O)c2ccc3c(c2)N(C)C(=O)/C(=C\c2ccc(OCC)c(OC)c2)S3)CC1,?,52%,?,5%,1.2µM*
C1=C/C(=C2/C=Cc3ccccc32)c2ccccc2N1,-46%,nt,-18%,nt,nt
COc1cccc(-c2nc(CS(=O)(=O)CC(=O)NCCc3ccc(Cl)cc3)c(C)o2)c1,-22%,nt,-22%,nt,nt
CCc1ccc(/C=C2\Oc3cc(OC(=O)N4CCOCC4)ccc3C2=O)cc1,-11%,10µM*,i,2%,?
Cc1ccccc1OCCN(C#N)c1nc(N(C)C)nc(N(C)C)n1,-9%,26%,-14%,7%,12µM*
Cn1c(=O)c2c(-c3ccc(Br)cc3)n(CCc3ccccc3)cc2n(C)c1=O,-9%,nt,-7%,nt,nt
Cc1cc(Cl)ccc1OCC(=O)Nc1cccc(-c2nc3ccccc3o2)c1,?,nt,-11%,nt,nt
CCS(=O)(=O)N1CCC(C(=O)Nc2cc(Cl)ccc2O)CC1,-10%,32%,-14%,6%,0%
CC(=O)N1CC2(CC(=O)OC(C)C)CN(C(C)=O)CC(CC(=O)OC(C)C)(C1)C2=O,-13%,12µM*,nt,-1%,4%
CCc1ccccc1NC(=O)c1sc2nc3n(c(=O)c2c1C)CCC3,-6%,nt,-12%,nt,nt
C=CCN1CCc2c(cc(O)c(O)c2Cl)C(c2ccccc2)C1 (centres undefined),-15%,?,-2%,24%,?
CCOC(=O)C(C)/C(C)=N/NC(N)=S (centres undefined),?,4.7µM*,22µM*,97%,1.3µM*
COc1cccc(C(C(=O)NCc2ccco2)N(Cc2ccco2)C(=O)Cn2nnc3ccccc32)c1 (centres undefined),-21%,-5%,nt,0%,0%
COc1ccc(C(=O)Nc2ccc3nc(N4CCOCC4)sc3c2)cc1OC,nt,?,nt,-9%,-8%
Cc1cc(C)cc(NC(=O)C2CCCN(c3nc(C)cc(C)n3)C2)c1 (centres undefined),-2%,nt,i,9%,nt
